Inconclusive results are not listed. Entries that show only a call come without a potency. Active and inactive are the calls of the source. The call rests on the fitted dose curve; in most records, active means well fitted inhibition curve with a large enough effect; inconclusive means small, poorly fitted or top-dose-only effect; inactive means flat fitted curve, though single readings scatter.

The subject of this assay is CRL-7250. Briefly: qHTS assay to identify novel small-molecules to repurpose for Merkel cell carcinoma treatment (AID 1296009). Further: nearly all actives have a fitted effect of over 60% in size. The settings on record: MCC and control cell lines, CellTiter-Glo viability, 72 h; series mostly up to 92 µM. The essentials: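 Cells were treated for 72 hr at 37 degree celsius with compounds in 8- or 11-point dose response. Viability was read by CellTiter-Glo luminescence, normalized to no-cell (cytotoxicity) and DMSO controls.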
Background: Quantitative high-throughput screening tests each substance at several concentrations.
Take `CC1CCC2(OC1)OC1CC3C4CC=C5CC(O)CC(O[C@@H]6OC[C@@H](O)[C@H](O)[C@H]6O)C5(C)C4CCC3(C)C1(O)C2C` (stereo partly drawn): the Potency result is “inactive”.
On to `Cc1ccc(-c2ccc3c(ccc4sc5c(c43)NC[C@@H](C)NC5=O)n2)cn1`, for which the Potency result was “inactive”.
For `COC1CCCC/C(C)=C/C2C=C(C)C(C)C3C(CC(C)C)NC(=O)C23C(=O)C1` (stereo not drawn), the Potency entry was “inactive”.
In the case of `C=C1C(=O)OC2C1C(O)CC1(C)C(O)CCC(C=O)C21` (stereo not drawn), the Potency result was “inactive”.
In the case of `COc1ccc(CNC(=O)c2cc(-c3cncc(C)c3)ncc2-c2nccs2)nc1OC` it was “inactive”; in that of `CC(C)[C@](O)(c1ccc2cc(OC(F)F)c(OC(F)F)cc2c1)c1cn[nH]n1`, “inactive”; in that of `CO[C@H]1O[C@@H]2O[C@@]3(C)CCC4[C@H](C)CCC([C@H]1C)[C@]42OO3` (stereo partly drawn), “inactive”.
Consider `CC(=O)O[C@H]1C[C@@H](O)C(C)(C)C2C[C@@H](OC(C)=O)[C@@]3(C)C4=CCC(C(CO)CC(O)C5OC5(C)C)[C@]4(C)CCC3[C@]21C` (stereo partly drawn), for which the Potency entry is “inactive”.
As for `CCC(C)/C=C(C)/C=C/C1=CC2=C(Cl)C(=O)C(C)(OC(C)=O)C(=O)C2=CN1CCCC(=O)O` (stereo not drawn), the Potency result was “inactive”.
In the case of `C[C@H]1CC[C@H]2[C@@H](C=C[C@@](C)(O)[C@]2(C)C(=O)CCO)C1` it was “inactive”; in that of `C=CC1C(OC2OC(CO)C(O)C(O)C2O)OC=C2C(=O)N3C(C(=O)O)Cc4c([nH]c5ccccc45)C3CC21` (stereo not drawn), “inactive”.
In the case of `CC(C)CC(=O)OC[C@@]1(O)C[C@@]23CC[C@H]4[C@@](C)(CCC[C@@]4(C)C(=O)O)[C@@H]2CC[C@@H]1C3` it was “inactive”; in that of `COc1ccc(C2Oc3c(OC)cc(CCCO)cc3C2COC2OC(CO)C(O)C(O)C2O)cc1OC` (stereo not drawn), “inactive”.

(Values after PubChem BioAssay (NCATS).)
